Only some compounds are listed: those with a hit (about 5.5% of all), similar ones and a draw of the others.
VP16 counter: inhibits Gal4-VP16 luciferase reporter, ROR gamma counter-screen; Drosophila S2 Gal4-VP16 UAS-luciferase, luminescence, 20 h; Potency, µM (doses to about 53.6 µM), without a hit: at the top dose activity, negative = inhibition, usual class: inhibitors; actives 3.5% (n = 310,000);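 note: Gal4-VP16 expression switched on by copper sulfate through the metallothionein promoter; potency is the fitted concentration of half-maximal effect; % is set by controls: 0 for no effect and ±100 for the full control effect; nearly all actives have a fitted effect of over 50% in size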
CtBP-E1A inh: blocks the CtBP interaction with E1A; AlphaScreen GST-E1A/His-CtBP binding, 1536-well; stronger effect = lower value; activity change, % (concentration not given with the values); actives 0.49% (n = 340,000); AID 651724; in the data active = activity change below about -65%; inconclusive = mostly about -30% to -63%; note: % is set by controls: 0 for no effect and ±100 for the full control effect
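GST-E1A and His-tagged CtBP (125 nM each as 5X stock) were preincubated with pin-transferred compound for 2 h at 37 °C in the dark, then glutathione donor and nickel acceptor beads were added for 1 h before AlphaScreen reading.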
CBFb RUNX1 block: CBF-beta/RUNX1 interaction disruption | Q01196+Q13951 | AlphaScreen CBFb-His/RUNX1-biotin binding, biochemical | 230,000 tested, under 10 active | Potency, µM (highest dose often 59.8 µM), for inactives: at the top dose activity, negative = inhibition, actives largely listed as inhibitors | AID 1477; note: % of control where 0% means no effect
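CBFb-His/RUNX1-biotin, 30 nM each, preincubated 20 min RT; compound 15 min RT; Ni + streptavidin beads 50 ng each, 90 min RT; AlphaScreen read.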
Six1-Eya2 inh: inhibitors of human Six1/Eya2 interaction; Q15475+O00167; AlphaScreen GST-Six1/His-Eya2 binding, biochemical; stronger effect = lower value; activity change, % (concentration not given with the values); actives 0.56% (n = 360,000); AID 651725; in the data active = activity change below about -65%; inconclusive = mostly about -30% to -63%; note: % is set by controls: 0 for no effect and ±100 for the full control effect
Target sequence (O00167 whole entry, looked up): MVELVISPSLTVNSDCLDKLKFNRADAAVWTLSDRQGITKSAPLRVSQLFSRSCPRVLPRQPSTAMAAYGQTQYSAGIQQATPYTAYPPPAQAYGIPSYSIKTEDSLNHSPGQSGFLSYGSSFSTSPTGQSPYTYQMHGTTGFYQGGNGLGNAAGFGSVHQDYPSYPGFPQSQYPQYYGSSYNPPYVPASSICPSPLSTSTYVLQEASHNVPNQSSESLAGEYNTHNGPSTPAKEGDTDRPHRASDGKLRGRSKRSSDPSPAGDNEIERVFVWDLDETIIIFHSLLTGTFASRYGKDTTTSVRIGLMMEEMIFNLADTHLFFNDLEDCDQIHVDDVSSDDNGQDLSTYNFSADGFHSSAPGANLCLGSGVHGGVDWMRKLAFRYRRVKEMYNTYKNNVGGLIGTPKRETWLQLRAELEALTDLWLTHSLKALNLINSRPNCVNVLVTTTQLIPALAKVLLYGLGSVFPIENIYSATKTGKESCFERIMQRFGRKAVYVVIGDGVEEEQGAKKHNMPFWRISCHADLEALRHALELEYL
Target sequence (Q15475 whole entry, looked up): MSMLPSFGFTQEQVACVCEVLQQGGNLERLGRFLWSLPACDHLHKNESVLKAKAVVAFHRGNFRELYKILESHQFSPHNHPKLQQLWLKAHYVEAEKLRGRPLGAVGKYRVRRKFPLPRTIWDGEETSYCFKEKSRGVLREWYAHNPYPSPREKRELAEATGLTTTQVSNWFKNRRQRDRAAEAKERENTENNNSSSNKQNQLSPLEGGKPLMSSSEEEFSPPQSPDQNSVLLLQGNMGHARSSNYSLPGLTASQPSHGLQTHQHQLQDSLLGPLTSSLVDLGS
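Six1/Eya2 binding was read as AlphaScreen signal after compounds were pinned into GST-Six1 plus His-tagged Eya2 (5X stock 250/500 nM) in pH 8.0 Tris/NaCl/TCEP buffer, beads added, then incubated 1 h, 37 C, dark.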
MBNL1 CUG block: inhibitors of human MBNL1 binding to CUG repeat RNA. Potency, µM (top dose mostly 57.5 µM), for the others: top-dose activity change, negative = inhibition, usual class: inhibitors. actives 0.036% (n = 280,000). TR-FRET MBNL1-His/biotin-(CUG)12 binding, 665/545 ratio; active = well fitted inhibition curve with a large enough effect in the signal ratio, with a control signal flat, not every such curve was filed as active; inconclusive = small, poorly fitted or top-dose-only effect, or effect the other way, or a change in a side signal; inactive = no such curve, though single readings can be large or run the other way; the % refers to the signal ratio; note: potency is the fitted concentration of half-maximal effect; % is set by controls: 0 for no effect and ±100 for the full control effect
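Ratiometric TR-FRET (665 over 545 nm, excitation 340 nm) tracks disruption of MBNL1-His/biotin-(CUG)12 complex after 60 min at room temperature, with compounds at 92 nM to 58 uM final.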
RORgamma inh: ROR gamma (mouse) transcription inhibition; Drosophila S2 Gal4-RORgamma UAS-luciferase reporter, 20 h; P51450; actives 5.4% (n = 310,000); AID 2551; Potency, µM (doses to about 53.6 µM), for inactives: top-dose activity change, negative = inhibition, hits mostly inhibitors; note: potency is the fitted concentration of half-maximal effect; % is set by controls: 0 for no effect and ±100 for the full control effect; nearly all actives have a fitted effect of over 60% in size
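Compounds are pin-transferred onto Drosophila Schneider cells expressing a copper-inducible Gal4–ROR gamma transactivation domain fusion. After 1 hr, copper sulfate is added to 700 uM final; luciferase is read 20 hr later.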
Active calls of the source: *; ? = inconclusive; . = no result shown; [ ] = remark or other dose. Unless noted, calls come from the whole dose curve; as a rule, active = well fitted curve in the direction sought with a large enough effect; inconclusive = small, poorly fitted or top-dose-only effect, or another doubt; inactive = no such curve, though single readings can be large; an effect the other way counts as inactive or inconclusive.

SMILES	VP16 counter	CtBP-E1A inh	CBFb RUNX1 block	Six1-Eya2 inh	MBNL1 CUG block	RORgamma inh
CC/C(O)=C(\C#N)c1nnc2n1CCCCC2	?	9.7	-4.5%	-1.9	-7.4%	12.6µM*
Cc1nn(C)c(C(=O)Nc2ccc(Cn3cccn3)cc2)c1[N+](=O)[O-]	-6.8%	-12.5	7.5%	6.5	16.7%	-30.0%
Cc1csc(NC(=O)c2cc(=O)[nH]c3ccc(S(=O)(=O)N4CCOCC4)cc23)n1	0.3%	-69.9*	?	?	19.7%	5.0%
C=C1N[C@]2(C(=O)COC(C)=O)[C@@H](C[C@H]3[C@@H]4CCC5=CC(=O)C=C[C@]5(C)[C@H]4[C@@H](O)C[C@@]32C)O1	1.0%	.	.	.	.	6.1%
CN(C)c1cc(O)c(C(=S)Nc2ccccc2)c(N(C)C)c1	16.6%	-18.4	-12.2%	?	3.0%	?
Cc1cc(/C=C2\Sc3ccccc3N2C)cc(C)[n+]1CC1CCCO1 (configuration not stated)	2µM*	-0.3	0.7%	5.1	?	2.82µM*
COc1ccc(-c2ccc(C(=O)NCC3CCOCC3)c3occc23)c(C)c1	.	0.0	.	-6.4	.	.
CCc1cc2c(=O)c(-c3nc4ccccc4n3C)c(COCC(=O)O)oc2cc1OC(=O)C(C)(C)C	-23.6%	10.1	21.3%	15.0	5.4%	4.47µM*
CC(C)(C)c1ccc(C(=O)NC(=S)N2CCCCCC2)cc1	0.501µM*	-6.6	.	2.5	4.8%	0.282µM*
C=CCNC(=S)N1CCN(c2ncc(C(F)(F)F)cc2Cl)CC1	9.4%	-2.1	24.2%	6.8	-6.2%	-37.8%
CCOc1cccc2cc(C(=O)Oc3ccc(OC)cc3)c(=O)oc12	?	0.9	.	-16.3	?	-12.3%
Clc1cccc(OCCCn2ccnc2)c1	-13.3%	.	.	-1.4	-3.6%	-26.7%
Cc1cc(-c2nnc(SCC(=O)NC3CC3)n2C(C)C)cs1	-4.9%	4.9	.	4.8	1.3%	0.9%
COc1ccc(S(=O)(=O)N2CCN(C(=O)c3cc(-c4ccc(Br)cc4)n[nH]3)CC2)cc1OC	12.6µM*	0.8	.	-4.2	-2.8%	?
CC(=O)NC(NC(=S)Nc1ccc(C)cc1C)C(Cl)(Cl)Cl (configuration not stated)	-9.6%	.	8.5%	1.2	-1.1%	-11.0%
N#CCCN(C(=O)CCl)c1cccc(Cl)c1	-26.8%	8.0	17.9%	4.4	.	12.6µM*
CCOC(=O)Cc1csc(NC(=O)Cc2ccc([N+](=O)[O-])cc2)n1	1.5%	3.7	-3.7%	7.9	?	0.6%
CC1CCCN(C(=S)Nc2ccc(F)cc2)C1 (configuration not stated)	1.1%[10 µM]	3.0	1.5%	1.5	2.6%	8.91µM*
CNc1ccncc1S(=O)(=O)NC	-19.0%	2.3	0.3%	0.5	-3.9%	5.4%
C=CCNC(=S)NNC(=O)c1ccncc1	-24.7%	.	5.7%	5.4	-4.7%	10µM*
C1=C(CCNc2ncnc3c2[nH]c2ccccc23)CCCC1	0.708µM*	-2.3	-18.6%	-7.7	-5.1%	7.94µM*
Cc1ccc2[nH]c(-c3ccc(F)cc3F)cc(=O)c2c1	?	.	4.4%[89.1 µM]	.	.	-27.3%[96.6 µM]
CCSCCc1nnc(NC(=O)Nc2cccc(C(F)(F)F)c2)s1	17.8µM*	-0.9	7.2%	3.4	-4.8%	?
CNC(=O)c1cc(Oc2ccc(NC(=O)Nc3ccc(Cl)c(C(F)(F)F)c3)cc2)ccn1	8.91µM*	0.7	.	1.0	.	?
CN(C)c1ccc(/C=C(\C#N)c2ccccn2)cc1	7.94µM*	10.5	-27.2%	5.7	?	7.08µM*
SMILES	VP16 counter	CtBP-E1A inh	CBFb RUNX1 block	Six1-Eya2 inh	MBNL1 CUG block	RORgamma inh
Cc1nc(-c2cnn(-c3ccccc3)c2)c2cc(C)oc2n1	1.1%	-87.9*	8.1%	-86.7*	5.9%	1.5%
Fc1ccc(-c2ccnc(=S)[nH]2)cc1	2.82µM*	-7.8	10.4%	0.3	0.7%	3.55µM*
CC(=N\Nc1ccccc1)/C(=N/O)C(=O)Nc1ccccc1	0.2%	4.7	-4.0%	0.3	0.8%	14.1%
Cn1cc(/C=C(\C#N)C(=O)Nc2ncc(Cc3ccc(Cl)cc3)s2)c2ccccc21	2.51µM*	27.7	11.4%	30.4	-9.5%	2µM*
Cc1ccc(F)cc1CNC(=O)c1cc(COc2ccc3ncccc3c2)on1	11.2µM*	-3.8	3.8%	-9.4	-3.7%	?
C/C(=N\NC(=O)c1ccc(-c2ccccc2)cc1)c1cccc(N)c1	-16.2%	0.0	4.6%	-1.5	-2.0%	12.6µM*
OC(Cc1cccc(Br)c1)c1ncc(-c2ccccc2C(F)(F)F)[nH]1 (configuration not stated)	.	-5.1	.	-10.0	.	.
S=C(NCCC(c1ccccc1)c1ccccc1)Nc1ccc(Cl)cc1	?	8.4	7.2%	-1.5	6.6%	7.94µM*
O=C(N/N=C/c1ccco1)c1cc(-c2ccccc2)nc2ccccc12	10µM*	-27.5	.	-4.6	?	7.08µM*
Cc1ccc(C2=NN(C(=O)CCl)C(c3ccco3)C2)o1 (configuration not stated)	?	11.4	.	2.2	14.7%	11.2µM*
O=[N+]([O-])c1ccc(-c2csc(NN=C3CCCC3)n2)cc1	5.1%	-5.0	2.3%	3.3	-6.4%	9.6%
CC(=Cc1ccccc1)C=C1SC(=S)N(CCCC(=O)Nc2ccc(C(=O)O)cc2)C1=O	.	-5.4	.	-6.2	.	.
COc1ccc(C(=O)Cn2cnc3ccccc3c2=O)c(OC)c1	8.91µM*	5.1	.	2.1	-3.7%	4.47µM*
CN(C)c1ccc(N=Nc2ccc(C(=O)O)cc2)cc1	1.41µM*	-5.8	.	-11.3	?	0.501µM*
COc1ccc(NC(=S)NC(=O)c2ccc3c(c2)OCCO3)cc1	.	?	.	-27.7	.	.
Cc1cccnc1NC(N)=S	-4.9%	-11.8	2.1%	2.9	1.9%	-4.0%
O=C(CN1CCNCC1)NC1CCCCC1	-6.5%	.	.	.	.	10.0%

Screens (PubChem BioAssay)
